# Records with an inconclusive call do not appear. Activity calls are given as the source filed them. Calls come from the whole dose curve; as a rule, active = well fitted inhibition curve with a large enough effect in the signal ratio in the repeat runs (not every such curve was filed as active); inconclusive = weak or mixed curves, or effect the other way; inactive = flat fitted curve, though single readings scatter; the % refers to the signal ratio.
# Assay: cAMP Responsive Elements (CRE) small molecule antagonists, cell-based qHTS assay (AID 1963591)
# Conditions: CRE-bla HEK293T, beta-lactamase FRET ratio; series mostly up to 92.4 µM; activity change, negative = inhibition: at the top concentration
# From the text: U.S. Tox21 Program National Center for Advancing Translational Sciences [NCATS] Division of Preclinical Innovation [DPI] U.S. Environmental Protection Agency [EPA] National Institutes of Environmental Health Sciences [NIEHS] National Toxicology Program [NTP] U.S. Food and Drug Administration [FDA] Tox21 Assay Overview: CREB (cyclic-AMP Responsive Element Binding Protein) is a cellular transcription factor. It binds to certain DNA sequences called cAMP Responsive Elements (CRE) and regulates the transcription of the genes. […] This cell line can be used to find agonists/antagonists of the cyclic AMP signaling pathway. The activation of the report gene under culture conditions can be detected by fluorescence intensity. This cell line has been used to screen the Tox21 10K compound library to […].
# Tox21 Assay Protocol Summary: CRE-bla Hek 293T cells were suspended in assay medium (DMEM containing 10% dialyzed FBS, 0.1 mM NEAA, 1 mM sodium pyruvate and 25 mM HEPES) and dispensed at 2,000 cells/4 uL /well into 1536-well black wall/clear bottom plates using a Multidrop Combi (ThermoFisher Scientific, Waltham, MA) dispenser. After the assay plates were incubated at 37 C/5% CO2 for 18 hrs, 23 nL of compounds dissolved in DMSO, positive controls or DMSO only was transferred to the assay plate by a pintool workstation (Kalypsys, San Diego, CA), followed by addition of 1 […] uL of 1.25uM NKH477 (0.25 uM as final concentration) in assay medium using a Flying Reagent Dispenser (Aurora Discovery, San Diego, CA). The plates were incubated at 37 C and 5% CO2 for 3 hrs. Then 1 uL of LiveBLAzer B/G FRET substrate (Invitrogen, Carlsbad, CA) was added to each well using Bioraptr Flying Reagent Dispenser (FRD, Aurora Discovery, San Diego, CA). The plates were incubated at room temperature for 2 h.
# % is set by controls: 0 for no effect and ±100 for the full control effect; potency is the fitted concentration of half-maximal effect.
SMILES,"activity change, negative = inhibition",Potency
CC(C)(C)C1CCCCC1=O (stereo not given),-0.122% (inactive),
CN(C)CC[C@@H](c1ccc(Br)cc1)c1ccccn1,-1.52% [at 42.4 µM] (inactive),
C=CCN(CC=C)CC=C,0.143% (inactive),
O=[N+]([O-])c1ccc(NCCO)c(OCCO)c1,2.3% (inactive),
CN(C)CCCN(C)C,-6.12% [at 8.39 µM] (inactive),
C1CCCCCCCCCCC1,-1.59% [at 18.9 µM] (inactive),
CC(C)(C)c1ccc(-c2ccc(C(C)(C)C)cc2)cc1,1.06% (inactive),
COc1ccc(NC(=O)CC(C)=O)cc1,11.8% (inactive),
CNC(=O)C(c1ccccc1)c1ccccc1,-16.6% (inactive),
COP(=O)(O)OP(=O)(O)OC,-8.81% (inactive),
CCC(C)n1ncn(-c2ccc(N3CCN(c4ccc(OC[C@H]5CO[C@](Cn6cncn6)(c6ccc(Cl)cc6Cl)O5)cc4)CC3)cc2)c1=O (stereo not given in full),5.2% [at 42.4 µM] (inactive),
C=O,-10.7% (inactive),
COC(Cc1ccccc1)OC,-3.74% (inactive),
CN1CCC[C@@H]1c1cccnc1,-5.74% [at 42.4 µM] (inactive),
Cc1ccccn1,0% (inactive),
CCOc1ccc2nc(S(N)(=O)=O)sc2c1,1.53% [at 42.4 µM] (inactive),
[O-][N+](=Nc1ccccc1)c1ccccc1,-16.9% (inactive),
Cc1ccc(C(=O)O)cc1[N+](=O)[O-],6.69% (inactive),
COc1nc(C)nc(Cl)c1NC1=NCCN1,-5.22% [at 42.4 µM] (inactive),
CC(CN=Cc1ccccc1O)N=Cc1ccccc1O (stereo not given),-13.6% (inactive),

SMILES,"activity change, negative = inhibition",Potency
C=C(C)C(=O)OCCOP(=O)(O)OCCOC(=O)C(=C)C,12.3% (inactive),
CCCCCCCC/C=C\CCCCCCCC(=O)OCC,-1.6% (inactive),
CN(C)C(=O)Nc1ccccc1,-0.126% (inactive),
CCCCC(CC)COC(=O)c1ccccc1 (stereo not given),-1.39% (inactive),
O=C(NCC(O)CO)c1c(I)c(C(=O)NCC(O)CO)c(I)c(N(CCO)C(=O)CO)c1I (stereo not given),-14.4% [at 42.4 µM] (inactive),
CC(C)CCCC(C)CC=O (stereo not given),0.336% (inactive),
CC(CO)(CO)CO,-8.9% (inactive),
O=C=NCC1CCCC(CN=C=O)C1 (stereo not given),3.13% (inactive),
C/C(CC(C)C)=N\O,13.7% (inactive),
CCOc1ccc2nc(N)sc2c1,13.2% (inactive),
COc1cc2nc(N(C)CCCNC(=O)C3CCCO3)nc(N)c2cc1OC (stereo not given),3.27% [at 42.4 µM] (inactive),
S=C(S)NCCNC(=S)S,-4.56% (inactive),
C/C=C(\C)C(C)=O,1.39% (inactive),
Clc1cccc(-c2cc(Cl)cc(Cl)c2)c1,-8.58% (inactive),
C=C[Si]1(C)O[Si](C)(C=C)O[Si](C)(C=C)O[Si](C)(C=C)O1 (stereo not given),-2.56% (inactive),
O=C(O)CO,-3.89% (inactive),
CCn1ccc(NS(=O)(=O)c2ccc(N)cc2)nc1=O,1.65% [at 42.4 µM] (inactive),
C1CCC(C(CC2CCCCN2)C2CCCCC2)CC1 (stereo not given),,29.8 µM (active)
C=C(C)C(=O)OC,-2.68% (inactive),
O=C1NC(=O)C2CC=CCC12 (stereo not given),-0.471% (inactive),
